Experimental data taken from paper PMC7862700, “An all-to-all approach to the identification of sequence-specific readers for epigenetic DNA modifications on cytosine”.

Legend:
Experiment in all cases: DAPPL (digital affinity profiling via proximity ligation, sequencing); 10 mM Tris-HCl pH 7.5, 50 mM NaCl, 1 mM DTT, 4% glycerol, room temperature, 30 min; GST-TFs on glutathione beads, 16-mer random dsDNA library, 0.1% formaldehyde crosslink after washing; high values mean tight binding
FEV = target: T1, FEV (Homo sapiens, UniProt Q99581 1-238); details: protein: recombinant; tags: N-terminal GST; dsDNA, one strand shown
T1 sequence: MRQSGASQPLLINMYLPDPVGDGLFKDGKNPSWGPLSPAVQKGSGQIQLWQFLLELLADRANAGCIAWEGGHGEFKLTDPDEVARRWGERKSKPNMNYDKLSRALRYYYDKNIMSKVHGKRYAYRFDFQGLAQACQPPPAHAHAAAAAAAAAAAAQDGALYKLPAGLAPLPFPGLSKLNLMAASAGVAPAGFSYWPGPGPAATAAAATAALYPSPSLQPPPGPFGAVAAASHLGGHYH
How it was run: (§1)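 Human transcription factors carrying a GST fusion were produced in yeast, bound to glutathione beads, tagged with DNA barcodes and pooled together with a tag-only sample. Each pool was held with 200 nmole of a random double-stranded 16-mer DNA library in Tris/NaCl/DTT/glycerol buffer for 30 min at room temperature, then washed, crosslinked in 0.1% formaldehyde, proximity-ligated with BsaI/T4 ligase (1 h, 37 °C), PCR-amplified and sequenced on an Illumina NextSeq500. Binding signal is the read frequency of each hexamer for a given factor divided by its frequency in the tag-only sample.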

ETV5 = ETV5 (Homo sapiens, UniProt P41161 1-510); details: protein: recombinant; tags: N-terminal GST; dsDNA, one strand shown
How it was run: as §1

HSF1 = HSF1 (Homo sapiens, UniProt Q00613 1-529); details: protein: recombinant; tags: N-terminal GST; chain copies: 3; dsDNA, one strand shown
How it was run: as §1

SPIC = target: T2, SPIC (Homo sapiens, UniProt Q8N5J4 1-248); details: protein: recombinant; tags: N-terminal GST; dsDNA, one strand shown
T2 sequence: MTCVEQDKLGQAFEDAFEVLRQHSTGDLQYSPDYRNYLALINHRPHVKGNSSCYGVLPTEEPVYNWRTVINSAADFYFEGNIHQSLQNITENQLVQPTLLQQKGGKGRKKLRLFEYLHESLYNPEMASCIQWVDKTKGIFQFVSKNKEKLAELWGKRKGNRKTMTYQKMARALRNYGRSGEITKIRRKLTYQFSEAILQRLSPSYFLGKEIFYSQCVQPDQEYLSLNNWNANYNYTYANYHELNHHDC
How it was run: as §1

ELF4 = ELF4 (Homo sapiens, UniProt Q99607 1-663); details: protein: recombinant; tags: N-terminal GST; dsDNA, one strand shown
How it was run: as §1

ELK4 = target: T3, ELK4 (Homo sapiens, UniProt P28324-2 1-405); details: protein: recombinant; tags: N-terminal GST; dsDNA, one strand shown
T3 sequence: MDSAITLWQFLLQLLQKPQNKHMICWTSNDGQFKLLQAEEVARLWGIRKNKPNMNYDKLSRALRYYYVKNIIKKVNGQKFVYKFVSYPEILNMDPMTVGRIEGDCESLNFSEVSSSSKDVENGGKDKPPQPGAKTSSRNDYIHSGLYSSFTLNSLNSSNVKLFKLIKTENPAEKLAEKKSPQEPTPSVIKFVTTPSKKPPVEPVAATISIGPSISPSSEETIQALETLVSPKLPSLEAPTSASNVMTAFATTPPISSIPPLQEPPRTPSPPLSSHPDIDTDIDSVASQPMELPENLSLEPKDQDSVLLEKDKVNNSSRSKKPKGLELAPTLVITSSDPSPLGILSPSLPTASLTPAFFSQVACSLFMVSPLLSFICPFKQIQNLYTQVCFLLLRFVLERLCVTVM
How it was run: as §1

ETV2 = target: T4, ETV2 (Homo sapiens, UniProt O00321 1-342); details: protein: recombinant; tags: N-terminal GST; dsDNA, one strand shown
T4 sequence: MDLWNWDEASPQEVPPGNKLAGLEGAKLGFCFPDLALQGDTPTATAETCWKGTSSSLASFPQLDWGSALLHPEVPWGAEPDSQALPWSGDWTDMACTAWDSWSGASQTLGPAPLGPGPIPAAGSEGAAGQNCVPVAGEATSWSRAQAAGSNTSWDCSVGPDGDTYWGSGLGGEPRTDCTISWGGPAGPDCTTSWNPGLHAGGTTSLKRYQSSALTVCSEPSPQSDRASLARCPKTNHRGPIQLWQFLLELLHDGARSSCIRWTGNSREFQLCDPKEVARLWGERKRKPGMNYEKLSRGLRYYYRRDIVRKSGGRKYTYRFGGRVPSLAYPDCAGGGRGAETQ
How it was run: as §1

ELF3 = target: T5, ELF3 (Homo sapiens, UniProt P78545 1-371); details: protein: recombinant; tags: N-terminal GST; dsDNA, one strand shown
T5 sequence: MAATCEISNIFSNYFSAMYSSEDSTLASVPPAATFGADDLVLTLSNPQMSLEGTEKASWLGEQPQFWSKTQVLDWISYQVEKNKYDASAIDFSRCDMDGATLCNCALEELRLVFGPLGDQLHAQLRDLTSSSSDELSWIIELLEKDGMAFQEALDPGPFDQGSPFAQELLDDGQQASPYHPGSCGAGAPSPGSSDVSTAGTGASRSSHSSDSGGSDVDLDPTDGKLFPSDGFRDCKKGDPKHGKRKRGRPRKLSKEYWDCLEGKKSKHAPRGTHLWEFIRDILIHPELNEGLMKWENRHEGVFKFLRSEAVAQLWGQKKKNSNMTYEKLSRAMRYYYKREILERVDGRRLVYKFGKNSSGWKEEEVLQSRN
How it was run: as §1

CRX = CRX (Homo sapiens, UniProt O43186 1-299); details: protein: recombinant; tags: N-terminal GST; dsDNA, one strand shown
How it was run: as §1

ELF4, sequence (Q99607 whole entry): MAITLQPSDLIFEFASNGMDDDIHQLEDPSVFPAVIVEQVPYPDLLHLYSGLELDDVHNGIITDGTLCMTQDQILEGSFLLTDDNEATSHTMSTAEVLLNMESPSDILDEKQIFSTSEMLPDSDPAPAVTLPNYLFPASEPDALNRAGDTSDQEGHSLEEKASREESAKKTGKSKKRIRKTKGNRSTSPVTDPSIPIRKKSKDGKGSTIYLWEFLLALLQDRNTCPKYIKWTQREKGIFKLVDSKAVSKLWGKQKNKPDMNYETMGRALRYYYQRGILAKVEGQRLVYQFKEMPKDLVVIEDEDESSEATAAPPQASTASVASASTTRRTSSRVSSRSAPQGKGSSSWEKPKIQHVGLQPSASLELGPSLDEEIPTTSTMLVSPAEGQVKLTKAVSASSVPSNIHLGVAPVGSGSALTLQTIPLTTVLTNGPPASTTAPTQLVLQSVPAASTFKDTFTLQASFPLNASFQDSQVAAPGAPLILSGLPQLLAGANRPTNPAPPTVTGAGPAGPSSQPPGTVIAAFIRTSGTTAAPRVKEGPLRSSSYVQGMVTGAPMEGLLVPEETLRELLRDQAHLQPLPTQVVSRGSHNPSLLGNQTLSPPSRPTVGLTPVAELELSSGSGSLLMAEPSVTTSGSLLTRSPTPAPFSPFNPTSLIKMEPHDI
CRX, sequence (O43186 whole entry): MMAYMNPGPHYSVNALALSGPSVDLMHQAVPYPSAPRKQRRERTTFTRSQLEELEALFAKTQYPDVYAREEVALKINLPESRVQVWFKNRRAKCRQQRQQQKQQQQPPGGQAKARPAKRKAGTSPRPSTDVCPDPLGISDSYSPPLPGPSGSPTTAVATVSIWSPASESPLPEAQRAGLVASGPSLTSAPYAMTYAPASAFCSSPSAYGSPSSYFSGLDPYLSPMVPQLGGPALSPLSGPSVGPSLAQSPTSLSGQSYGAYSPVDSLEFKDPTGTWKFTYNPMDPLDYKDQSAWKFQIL
ETV5, sequence (P41161 whole entry): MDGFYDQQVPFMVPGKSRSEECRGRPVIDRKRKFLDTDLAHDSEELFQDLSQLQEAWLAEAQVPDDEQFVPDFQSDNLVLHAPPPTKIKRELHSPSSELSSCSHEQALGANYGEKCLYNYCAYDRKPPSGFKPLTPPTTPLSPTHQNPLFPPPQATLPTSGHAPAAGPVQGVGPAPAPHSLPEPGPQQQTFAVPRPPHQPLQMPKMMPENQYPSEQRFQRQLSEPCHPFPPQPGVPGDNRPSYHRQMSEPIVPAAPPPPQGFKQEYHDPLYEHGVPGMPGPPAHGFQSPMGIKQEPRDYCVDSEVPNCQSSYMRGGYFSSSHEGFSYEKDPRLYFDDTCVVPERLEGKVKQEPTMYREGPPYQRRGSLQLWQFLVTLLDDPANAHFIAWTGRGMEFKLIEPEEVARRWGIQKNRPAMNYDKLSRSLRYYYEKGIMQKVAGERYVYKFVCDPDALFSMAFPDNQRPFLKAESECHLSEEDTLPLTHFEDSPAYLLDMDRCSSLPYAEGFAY
HSF1, sequence (Q00613 whole entry): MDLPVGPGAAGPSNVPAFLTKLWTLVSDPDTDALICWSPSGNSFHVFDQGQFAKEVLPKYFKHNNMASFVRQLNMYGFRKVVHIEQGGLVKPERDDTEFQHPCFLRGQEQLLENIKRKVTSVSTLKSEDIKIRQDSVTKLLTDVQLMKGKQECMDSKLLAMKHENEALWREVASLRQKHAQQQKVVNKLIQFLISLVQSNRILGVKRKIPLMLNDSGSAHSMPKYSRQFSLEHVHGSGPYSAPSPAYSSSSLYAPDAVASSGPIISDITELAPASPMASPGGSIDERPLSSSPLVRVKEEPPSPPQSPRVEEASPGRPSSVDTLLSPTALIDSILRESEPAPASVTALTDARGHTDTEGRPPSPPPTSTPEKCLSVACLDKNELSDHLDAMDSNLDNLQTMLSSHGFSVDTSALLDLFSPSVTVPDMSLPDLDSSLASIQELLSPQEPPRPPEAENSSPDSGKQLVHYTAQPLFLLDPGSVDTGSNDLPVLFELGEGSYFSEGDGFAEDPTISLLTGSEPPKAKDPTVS

**Q.** How did the binding signal (FEV) turn out when TTCTAC was run?
**A.** Its binding signal is 1.5 fold enrichment (6-mer frequency, TF over GST control).

**Q.** And the binding signal (ETV5)?
**A.** Its binding signal is 1.55 fold enrichment (6-mer frequency, TF over GST control).

**Q.** And the binding signal (HSF1)?
**A.** Its binding signal is 2.46 fold enrichment (6-mer frequency, TF over GST control).

**Q.** And the binding signal (SPIC)?
**A.** The binding signal was 1.7 fold enrichment (6-mer frequency, TF over GST control).

**Q.** And the binding signal (ELF4)?
**A.** Its binding signal is 1.48 fold enrichment (6-mer frequency, TF over GST control).

**Q.** And the binding signal (ELK4)?
**A.** The binding signal was 1.59 fold enrichment (6-mer frequency, TF over GST control).

**Q.** What about the binding signal (ETV2) of the same sequence?
**A.** The binding signal was 1.53 fold enrichment (6-mer frequency, TF over GST control).

**Q.** And the binding signal (ELF3)?
**A.** The binding signal was 1.64 fold enrichment (6-mer frequency, TF over GST control).

**Q.** What about the binding signal (CRX) of the same sequence?
**A.** The binding signal was 1.69 fold enrichment (6-mer frequency, TF over GST control).
